Experimental data from PubChem BioAssay AID1159580 (chemical genetic matrix, 2015).
Screen size: about 5,500 compounds; about 2,000 (36%) were called active. Another 18% or so got no clear call; they are omitted. Cut-off read from the data, not from the text of the source: active = normalized growth mostly below about 0.91 (no sharp cut-off); inconclusive = no clear call, values can overlap the other calls; inactive = mostly above about 0.92. The list shows a part of the results.

Experiment: chemical genetic growth profiling, strain panel (AID 1159580);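 note: tested at 20 µM; growth read once vehicle control cultures reached saturation at 30 °C; 1 = growth at the plate median or of vehicle wells; lower values mean less growth of the strain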
Details: S. cerevisiae deletion strains, growth OD

Measured: normalized growth

CC(=O)OCC(=O)[C@@]1(O)CCC2C3CC[C@@H]4C[C@H](O)CC[C@]4(C)C3C(=O)C[C@@]21C (stereo not given in full)
inactive: locus YAL021C, strain ccr4, active compounds read low 1.02 | locus YAL026C, strain drs2, active compounds read low 1.01 | locus YAL030W, strain snc1, active compounds read low 1.02 | locus YBL061C, strain skt5, active compounds read low 1.03 | locus YBR009C, strain hhf1, active compounds read low 1.03 | locus YBR023C, strain chs3, active compounds read low 1.02 | locus YBR171W, strain sec66, active compounds read low 1.03 | locus YBR231C, strain swc5, active compounds read low 1.02 | locus YBR279W, strain paf1, active compounds read low 1.03 | locus YCL011C, strain gbp2, active compounds read low 1.04 | locus YCL016C, strain dcc1, active compounds read low 1.04 | locus YCL061C, strain MRC1, active compounds read low 1.03 | locus YCL069W, strain vba3, active compounds read low 1.01 | locus YCR088W, strain abp1, active compounds read low 1.01 | locus YDL005C, strain med2, active compounds read low 1.02 | locus YDL040C, strain nat1, active compounds read low 1.02 | locus YDR001C, strain nth1, active compounds read low 1.01 | locus YDR069C, strain doa4, active compounds read low 1.02 | locus YDR137W, strain rgp1, active compounds read low 1.06 | locus YDR159W, strain sac3, active compounds read low 1.01 | locus YDR195W, strain ref2 0.988 | locus YDR297W, strain sur2, active compounds read low 1.01 | locus YDR334W, strain swr1, active compounds read low 1.01 | locus YDR335W, strain msn5, active compounds read low 1.01 | locus YDR392W, strain spt3, active compounds read low 0.983 | locus YEL003W, strain gim4, active compounds read low 1.01 | locus YEL037C, strain rad23, active compounds read low 1 | locus YEL061C, strain CIN8 (second series), active compounds read low 1.01 | locus YER015W, strain faa2, active compounds read low 1.01 | locus YER016W, strain bim1, active compounds read low 1.02 | locus YER111C, strain swi4, active compounds read low 1.02 | locus YER155C, strain BEM2 (second series), active compounds read low 1.03 | locus YFR010W, strain ubp6, active compounds read low 1.01 | locus YGL167C, strain pmr1, active compounds read low 1.01 | locus YGL173C, strain kem1, active compounds read low 1.03 | locus YGL227W, strain vid30, active compounds read low 1.02 | locus YGL240W, strain doc1, active compounds read low 1.03 | locus YGL253W, strain hxk2, active compounds read low 1.01 | locus YHR013C, strain ard1, active compounds read low 1.03 | locus YHR027C, strain rpn1, active compounds read low 1.01 | locus YHR142W, strain chs7, active compounds read low 1.02 | locus YJL092W, strain hpr5, active compounds read low 1.01 | locus YJL095W, strain BCK1 (second series), active compounds read low 1.02 | locus YJL115W, strain asf1, active compounds read low 1.02 | locus YJL129C, strain trk1, active compounds read low 1.05 | locus YJL154C, strain vps35, active compounds read low 1.01 | locus YJL164C, strain tpk1, active compounds read low 1.03 | locus YJL166W, strain qcr8, active compounds read low 1.03 | locus YJL187C, strain SWE1, active compounds read low 1.02 | locus YKL160W, strain elf1, active compounds read low 1.03 | locus YKR026C, strain gcn3, active compounds read low 1.01 | locus YKR091W, strain srl3, active compounds read low 1.02 | locus YLL001W, strain dnm1, active compounds read low 1.03 | locus YLL026W, active compounds read low 1.02 | locus YLL041C, strain sdh2, active compounds read low 1.01 | locus YLR027C, strain aat2, active compounds read low 1.02 | locus YLR221C, strain rsa3, active compounds read low 1.05 | locus YLR258W, strain gsy2, active compounds read low 1.02 | locus YLR262C, strain YPT6 (second series), active compounds read low 1.04 | locus YLR320W, strain mms22, active compounds read low 1.07 | locus YLR342W, strain FKS1, active compounds read low 1.01 | locus YLR357W, strain rsc2, active compounds read low 1.03 | locus YLR370C, strain arc18, active compounds read low 1.02 | locus YLR384C, strain iki3, active compounds read low 1.02 | locus YML120C, strain ndi1, active compounds read low 1.01 | locus YMR058W, strain fet3, active compounds read low 1.01 | locus YMR125W, strain sto1, active compounds read low 1.02 | locus YMR129W, active compounds read low 1.01 | locus YMR205C, strain PFK2, active compounds read low 1.03 | locus YMR231W, strain pep5, active compounds read low 1.01 | locus YNL071W, strain lat1, active compounds read low 1.02 | locus YNL209W, strain ssb2, active compounds read low 1.02 | locus YNL248C, strain rpa49, active compounds read low 1.01 | locus YNL322C, strain KRE1 (second series), active compounds read low 1.03 | locus YNR049C, strain mso1, active compounds read low 1.01 | locus YOR001W, strain rrp6, active compounds read low 1.01 | locus YOR070C, strain gyp1, active compounds read low 1.02 | locus YOR080W, strain dia2, active compounds read low 1.02 | locus YOR083W, strain WHI5, active compounds read low 1.04 | locus YOR106W, strain vam3, active compounds read low 1.02 | locus YOR265W, strain rbl2, active compounds read low 1.02 | locus YOR270C, strain vph1, active compounds read low 1.03 | locus YOR290C, strain snf2, active compounds read low 1 | locus YPL051W, strain arl3, active compounds read low 1.02 | locus YPL078C, strain atp4, active compounds read low 1.02 | locus YPL106C, strain sse1, active compounds read low 1.07 | locus YPL240C, strain hsp82, active compounds read low 1.02

CC(=O)C1CCC2C3CC=C4CC(OS(=O)(=O)O)CC[C@]4(C)C3CC[C@]12C (stereo not given in full)
inactive: locus YHR030C, strain SLT2, active compounds read low 0.973 | locus YHR079C, strain IRE1, active compounds read low 0.984 | locus YJL095W, strain BCK1, active compounds read low 0.953 | locus YJR066W, strain TOR1, active compounds read low 0.877 | locus YLR113W, strain HOG1, active compounds read low 1.03 | locus YNL183C, strain NPR1, active compounds read low 0.902 | locus YOR231W, strain MKK1, active compounds read low 0.977 | locus YPL256C, strain CLN2, active compounds read low 0.975
